Assay in all cases: NCI-60 one-dose screen, 48 h (100 = growth as untreated, 0 = no growth, -100 = all killed)
For one assay, the system named is HCT-15 colon. Conditions: 10 µM unless noted.
In a further assay the test system is HT29 colon. Conditions: 10 µM unless noted.
Another assay has as its system SNB-75 CNS. Conditions: 10 µM unless noted.
A further assay relates to SNB-19 CNS. Conditions: 10 µM unless noted.
The test system of the next assay is U251 CNS. Conditions: 10 µM unless noted.
The next assay relates to PC-3 prostate. Conditions: 10 µM unless noted.
The next assay has as its system SK-MEL-5 melanoma. Conditions: 10 µM unless noted.
For another assay, the system named is UACC-62 melanoma. Conditions: 10 µM unless noted.
The subject of the next assay is LOX IMVI melanoma. Conditions: 10 µM unless noted.
A further assay concerns SK-MEL-28 melanoma. Conditions: 10 µM unless noted.
In another assay the test system is SK-MEL-2 melanoma. Conditions: 10 µM unless noted.
A further assay relates to EKVX NSCLC. Conditions: 10 µM.
The subject of another assay is SN12C renal. Conditions: 10 µM unless noted.
For another assay, the system named is UO-31 renal. Conditions: 10 µM unless noted.
In the next assay the test system is TK-10 renal. Conditions: 10 µM unless noted.
The next assay has as its system ACHN renal. Conditions: 10 µM unless noted.
The subject of a further assay is CAKI-1 renal. Conditions: 10 µM unless noted.
The test system of another assay is A498 renal. Conditions: 10 µM unless noted.
A further assay has as its system CCRF-CEM leukemia. Conditions: 10 µM.
A further assay concerns MOLT-4 leukemia. Conditions: 10 µM unless noted.

This is part of a sample that, as a whole, favours compounds with a hit. Of some 83,000 tested, about 20% had one in any assay.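 A percent growth of 40 corresponds to 60% growth inhibition; 0 means no net growth; -100 means all cells died. Active threshold: below 10.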 Unmarked numbers belong to inactive results. Activity calls are given as the source filed them.

With `CCOc1ccc(/C=N/NC(=O)c2cccc3ccccc23)cc1OCC`, the growth with HCT-15 colon is 97.2%; in the assay with HT29 colon it was 103%; with SNB-75 CNS, 106%; in the assay with SNB-19 CNS it was 110%; in the assay with U251 CNS, 100%; in the assay on PC-3 prostate, 90.1%. In addition, the growth with SK-MEL-5 melanoma was 92.1%; in the assay with UACC-62 melanoma, 93.4%; in the assay on LOX IMVI melanoma it was 92.7%; in the assay on SK-MEL-28 melanoma, 103%; in the assay with SK-MEL-2 melanoma it was 106%; in the assay on EKVX NSCLC it was 99.1%. Moreover, the growth in the assay with SN12C renal was 96.1%; in the assay on UO-31 renal it was 81.6%; with TK-10 renal, 111%; in the assay with ACHN renal, 102%; in the assay on CAKI-1 renal, 99.3%; with A498 renal it was 78.1%. Further, the values for the growth in the assay with CCRF-CEM leukemia and in the assay with MOLT-4 leukemia were 84.1% and 88.3%, respectively.

Regarding `COc1cc(/C=C/C(=O)c2ccc(F)cc2)ccc1OCCCCOc1cc2c(cc1OC)C(=O)N1CCCC1C=N2` (stereo not drawn), the growth is -46.3% (active) in the assay with HCT-15 colon; -49.3% (active) with HT29 colon; -8.01% (active) with SNB-75 CNS; -35.3% (active) in the assay with SNB-19 CNS; -100% (active) in the assay with U251 CNS; -38.3% (active) in the assay with PC-3 prostate. The growth in the assay on SK-MEL-5 melanoma is -99.7% (active); in the assay with UACC-62 melanoma, -86% (active); with LOX IMVI melanoma, -84.6% (active); in the assay with SK-MEL-28 melanoma, -42.1% (active); with SK-MEL-2 melanoma it was -24.6% (active); in the assay with EKVX NSCLC it was 8.29% (active). Further, the growth with SN12C renal is -48.1% (active); with UO-31 renal it was -63% (active); in the assay on TK-10 renal, -16.9% (active); in the assay with ACHN renal it was -85.9% (active); in the assay with CAKI-1 renal, -14.2% (active); with A498 renal, 7.77% (active). For the same compound, the figures for the growth with CCRF-CEM leukemia and in the assay on MOLT-4 leukemia were -30.3% (active) and -19.4% (active), respectively.

On to `CC(=O)NNC(=O)c1sc(NC(C)=O)nc1C`, for which the growth in the assay with HCT-15 colon is 95.7%; with HT29 colon, 87.3%; in the assay with SNB-75 CNS, 99.2%; with SNB-19 CNS, 92.4%; with U251 CNS, 102%; with PC-3 prostate, 90.8%. Besides, the growth in the assay with SK-MEL-5 melanoma was 103%; with UACC-62 melanoma, 91.9%; with LOX IMVI melanoma, 94.4%; in the assay with SK-MEL-28 melanoma, 95.9%; in the assay on SK-MEL-2 melanoma, 35.3%; in the assay on EKVX NSCLC it was 115%. Moreover, the growth in the assay with SN12C renal was 99.4%; in the assay on UO-31 renal, 89.1%; with TK-10 renal, 95.2%; in the assay with ACHN renal, 106%; with CAKI-1 renal it was 115%; with A498 renal, 100%. Further, the growth is 88.1% with CCRF-CEM leukemia and 94.1% in the assay on MOLT-4 leukemia.

With `COc1ccc(Cn2cc3c(c2-c2ccccc2)CCc2cnoc2-3)cc1OC`, the growth in the assay on HCT-15 colon is 32%; with HT29 colon, 16.5%; in the assay with SNB-75 CNS, -11.1% (active); with SNB-19 CNS it was 50.3%; in the assay on U251 CNS it was 36.8%; in the assay on PC-3 prostate it was 26.5%. For the same compound, the growth is 10.5% in the assay with SK-MEL-5 melanoma; 48.7% in the assay on UACC-62 melanoma; 43.3% in the assay on LOX IMVI melanoma; 58.6% in the assay on SK-MEL-28 melanoma; 48% in the assay on SK-MEL-2 melanoma; 46.5% in the assay on EKVX NSCLC. The growth in the assay on SN12C renal was 49.5%; in the assay with UO-31 renal, 35.3%; with TK-10 renal, 70.4%; in the assay on ACHN renal, 57.7%; in the assay with CAKI-1 renal it was 18.9%; in the assay with A498 renal, 18.5%. Moreover, the growth in the assay on CCRF-CEM leukemia is 17.1%; in the assay on MOLT-4 leukemia, 35.9%.

As for `COc1ccccc1C(=O)Nc1cccc(-c2cc(=O)c3c(OC)c(OC)c(OC)cc3o2)c1`, the growth with HCT-15 colon was 41.5%; in the assay with HT29 colon, 24.6%; in the assay with SNB-75 CNS it was 83.2%; in the assay on SNB-19 CNS, 36.2%; in the assay with U251 CNS it was 39%; in the assay with PC-3 prostate it was 30%. Besides, the growth in the assay on SK-MEL-5 melanoma is 25%; in the assay with UACC-62 melanoma, 43.1%; in the assay on LOX IMVI melanoma it was 35.4%; in the assay on SK-MEL-28 melanoma, 56%; with SK-MEL-2 melanoma, 31.1%; with EKVX NSCLC, 61.7%. Also, the growth with SN12C renal was 41%; with UO-31 renal, 15.3%; with TK-10 renal, 53.4%; in the assay with ACHN renal it was 43%; in the assay with CAKI-1 renal it was 65.1%; with A498 renal, 44.9%. Besides, the figures for the growth in the assay with CCRF-CEM leukemia and with MOLT-4 leukemia were 16% and 28.8%, respectively.

Turning to `Cc1c(C(N)=O)sc2c1c(=O)n(Cc1ccccc1)c1nnc(S(C)(=O)=O)n21`, the growth with HCT-15 colon was 96.1%; in the assay on HT29 colon, 88.2%; in the assay on SNB-75 CNS, 94.4%; in the assay on SNB-19 CNS, 93.2%; in the assay with U251 CNS, 98.7%; with PC-3 prostate, 47.8%. In addition, the growth with SK-MEL-5 melanoma is 74.8%; in the assay on UACC-62 melanoma it was 78.1%; in the assay on LOX IMVI melanoma, 81.2%; in the assay on SK-MEL-28 melanoma, 96.2%; with SK-MEL-2 melanoma, 80.6%; with EKVX NSCLC, 98%. The growth with SN12C renal is 80.3%; in the assay on UO-31 renal it was 85.6%; in the assay on TK-10 renal, 93.1%; in the assay on ACHN renal it was 100%; with CAKI-1 renal, 86.5%; in the assay with A498 renal, 95.5%.

For the compound `CCOC(=O)C1=C(c2ccccc2)NC(=O)NC1CN1C(=O)c2ccccc2C1=O` (stereo not drawn), the growth was 115% in the assay with HCT-15 colon; 110% with HT29 colon; 98.8% in the assay with SNB-75 CNS; 107% in the assay on SNB-19 CNS; 102% in the assay on U251 CNS; 100% with PC-3 prostate. The growth is 104% in the assay on SK-MEL-5 melanoma; 98.5% in the assay on UACC-62 melanoma; 110% in the assay on LOX IMVI melanoma; 105% with SK-MEL-28 melanoma; 101% in the assay with SK-MEL-2 melanoma; 130% in the assay with EKVX NSCLC. Besides, the growth in the assay with SN12C renal was 107%; in the assay with UO-31 renal it was 102%; with TK-10 renal it was 111%; in the assay on ACHN renal it was 111%; in the assay with CAKI-1 renal it was 105%; with A498 renal it was 118%. Besides, the growth with CCRF-CEM leukemia is 54.4%; in the assay on MOLT-4 leukemia, 2.02% (active).

`CC(=O)N1N=C(c2ccc(Cl)cc2)CC1c1cn(-c2ccccc2)nc1-c1ccc([N+](=O)[O-])cc1` (stereo not drawn): the growth is 92.6% in the assay with HCT-15 colon; 93.8% in the assay on HT29 colon; 72.5% with SNB-75 CNS; 90.1% in the assay with SNB-19 CNS; 96.9% in the assay on U251 CNS; 108% in the assay on PC-3 prostate. Besides, the growth with SK-MEL-5 melanoma is 101%; in the assay on UACC-62 melanoma, 85.1%; in the assay with LOX IMVI melanoma, 97.8%; in the assay on SK-MEL-28 melanoma it was 110%; with SK-MEL-2 melanoma, 129%; in the assay on EKVX NSCLC, 98.8%. The growth in the assay with SN12C renal was 96.8%; in the assay with UO-31 renal, 107%; in the assay with TK-10 renal, 111%; in the assay on ACHN renal, 96.8%; in the assay on CAKI-1 renal it was 83.5%; with A498 renal it was 109%. Further, the growth with CCRF-CEM leukemia was 105%; with MOLT-4 leukemia it was 110%.

For the origin of these results see PubChem BioAssay (NCI).
